Reference: publication PMC12136788
Numbering of substitutions follows the chain as printed. Whole data set: some 24,000 sequences, median “enrichment r” near 0.99, cut for the highest 2% near 3.7. What follows is part of a selection rich in the highest values, with near analogues and random picks from the rest.

T1: UNK ZnF1-3 (human, UniProt Q9C0B0 31-174)
T1 sequence: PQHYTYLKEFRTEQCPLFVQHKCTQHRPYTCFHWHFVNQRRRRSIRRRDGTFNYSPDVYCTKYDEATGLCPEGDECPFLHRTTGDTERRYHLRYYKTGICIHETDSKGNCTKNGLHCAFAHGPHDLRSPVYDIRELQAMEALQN

B1: chr1:151206805:151206806:+_ENSG00000143398_ENST00000349792|hu_hu|FALSE|FALSE (ssRNA)
RNA: GGGAGUUCUACAGUCCGACGAUCCUUCUCUCGCUCUUUCUGGGAAGCCCGCCGUUUGUAGGUUGAGCCUUUGAGGUCAUAUUUGAUAUGCAUUUUUACCGAUCUUGGUAAAAGAUUGUUCAUCACCACAAUCCGAAUGUUCUUCAACAGAGGAUUGAGCAUCA
B2: chr7:90019630:90019631:+_ENSMUSG00000057706_ENSMUST00000082237|mus_hu|motif|central (ssRNA)
RNA: GGGAGUUCUACAGUCCGACGAUCUAUAUCACUGAAUAGAAAAUAUGCUGGGUGAAGCAGAUCUAGAAGAUUUGUCUGAACCGGUAAAAUCUCCAUCCCAACAGAAUACUGUUCAAAACAUUACACAUUUUAUGGUUGUAAUUCCAACAGAGGAUUGAGCAUCA
B3: chr1:95362928:95362929:-_ENSG00000117519_ENST00000538964|hu_hu|motif|central (ssRNA)
RNA: GGGAGUUCUACAGUCCGACGAUCAGACCACAUUUAGCAAUAAGCAUGAGUUUAGUCUUCCAUGUAGAAACCAGAUACACGGAACUGUAAAAAAAAAAAAAAAAAAAAAAAGUUUCCUAUUGUUUGAAAAUACCAGUUUAAUAUCAACAGAGGAUUGAGCAUCA
B4: chr1:84720644:84720645:-_ENSMUSG00000026219_ENSMUST00000027421|mus_hu|FALSE|FALSE (ssRNA)
RNA: GGGAGUUCUACAGUCCGACGAUCUGAAUUUUAAAUUAGAUCUUAACUGGAGAGAACAUGGGACAACAGAAGCCCAUGGGUAACGAAAAUUUGAGAACUGUGAGUUGUAUACAAAAAAAAAACUGUGAGCUGCACAGAUAAUAACAACAGAGGAUUGAGCAUCA
B5: chr5:69964302:69964303:+_ENSMUSG00000029208_ENSMUST00000154728|mus_hu|FALSE|FALSE (ssRNA)
RNA: GGGAGUUCUACAGUCCGACGAUCUGCAGUCUGGUUUGUUCGUUGGCUGAAUAAACAUGGGAGCUGAGAGCUCUGGAGAAAUACAGCCAUUUACUGGCUGUGAAAUCUCAAGUUAACUACUCUAAAAUCGCUUCGAUUAUGAAACAACAGAGGAUUGAGCAUCA
B6: chr17:64801638:64801639:+_ENSG00000154229_ENST00000413366|hu_mus|hu_hu_hu_mus_False|78_98 (ssRNA)
RNA: GGGAGUUCUACAGUCCGACGAUCUAUAUAUAUAUAUAUAUACACACACAUAUAUAGUAAGAGCCUAGUUAAACGUGUAAAGUAGCCAUUCAUUUUUAAAAUUACAUCUACAUUAAAAAAUUAAUAUAUCUGAUAGAGUGCCAGCAACAGAGGAUUGAGCAUCA
B7: chr17:64801638:64801639:+_ENSG00000154229_ENST00000413366|hu_mus|hu_hu_hu_mus_False|28_88 (ssRNA)
RNA: B6 RNA with U38C, C42U, A43G, C44U, A53G, G60A, G62C, A114U
B8: chr4:175231952:175231953:+_ENSG00000164118_ENST00000503780|hu_hu|motif|central (ssRNA)
RNA: GGGAGUUCUACAGUCCGACGAUCAUUCAGAAGGUCCAUGUCACUACAAGAAGCGUAGUCUUCACUAACUUCAUUAAACUCGGUAAAUUCAUCAUUCUUUUUAGACAAAAGCAUUUCUGUUUCAAGAAGAGUGACACGACUAAGCAACAGAGGAUUGAGCAUCA
B9: chr3:25639645:25639646:-_ENSG00000077097_ENST00000264331|hu_mus|FALSE|FALSE (ssRNA)
RNA: GGGAGUUCUACAGUCCGACGAUCAUCAGACAACACAUGACAUUUCAAUGAGUAAAAAAGAGCAUAAAACUGUAUGUGUAAGAACAAAAUGUUAAAAGGCCUACCACAAUAAUAAAAAACCAUCAAUUACAUCAUCACAUUAAACAACAGAGGAUUGAGCAUCA
B10: chr17:64801638:64801639:+_ENSG00000154229_ENST00000413366|hu_mus|hu_hu_hu_mus_False|1_98 (ssRNA)
RNA: B6 RNA with G60A, G62C, A142C, G143A
B11: 135118432_135118552_3022_ncRNA_ENSMUSG00000030795_ENSMUST00000128851|mouse|control|control (ssRNA)
RNA: GGGAGUUCUACAGUCCGACGAUCAUGAGCAAUACACUCAAGAUCUUUCUUGUAGUCCACACCUUCCUUCCCAGAUCUAGUUCCUAUAUAUUUGUCUGAGUACAUAUGUAGAAUUGCAUUGACAUCACUAUUUAAUAUAAAUAUCAACAGAGGAUUGAGCAUCA
B12: chr11:9468696:9468697:+_ENSG00000205339_ENST00000379719|hu_hu|FALSE|FALSE (ssRNA)
RNA: GGGAGUUCUACAGUCCGACGAUCCAUUAACAAUAAUGUGAAAAUUAGAAUUAUGAAUUCAAAAAGCAGUGAAGUCUGAAAAUUUAAAAAGUAGACUAGGUAUUAGGGGAUUAAAGGUAAAGGAAGACGAGAAUGUUUCUUUAACAACAGAGGAUUGAGCAUCA
B13: chr1:225611761:225611762:-_ENSG00000143815_ENST00000272163|hu_mus|hu_hu_hu_mus_True|1_18 (ssRNA)
RNA: GGGAGUUCUACAGUCCGACGAUCCCAGGCCAUCGGCCUCUGACCACUUCACCCUCAACAAACUUCCUACUUGGCAUUUUCUAAAAUUAGUCUGGCCGCGCUCCGGCGGGAACUCCAGACGGCUCCCGACAGUCACCCGCACAGCAACAGAGGAUUGAGCAUCA
B14: chr1:247070963:247070964:-_ENSG00000153207_ENST00000391829|hu_mus|motif|central (ssRNA)
RNA: GGGAGUUCUACAGUCCGACGAUCCUGAUUUGUCCUGUUGAUGUAACUCAGAGUAGAAAUGGCUACUCCCAAUGGGCUUACGGACUGGAAGCACAGGUGGCGCCCCUCUCUCAUCACUCUCUCUCUGAUGUGUGGUACUUCAGCCAACAGAGGAUUGAGCAUCA
B15: chr11:97025304:97025305:-_ENSMUSG00000001440_ENSMUST00000001479|mus_hu|FALSE|FALSE (ssRNA)
RNA: GGGAGUUCUACAGUCCGACGAUCAGCUACUACUCCAUCUGUGUGAUCCUCAUCUCCAGCAAUGUGGUCAAUGAAAGACAGAAUAAAUUCUACUCUGGGUUGUACCAGCAUCACAUCCGGGUGUACGUUCUCCUGAUCCCCCUUCAACAGAGGAUUGAGCAUCA
B16: chr2:25965407:25965408:-_ENSG00000143970_ENST00000336112|hu_hu|motif|central (ssRNA)
RNA: GGGAGUUCUACAGUCCGACGAUCCUGUGCUGCCUGAAUUAAAUCUCUGGCUAGGGUCUUUUCAUCAAAUGUUUGGCCUCGGGUGAACAGGUAAUUCUCCUUACUUAAAGUGGUUUGCUCAUUCAAUGGUAUCUCAGCCUUCACCAACAGAGGAUUGAGCAUCA
B17: chr7:140404665:140404666:+_ENSG00000090266_ENST00000247866|hu_hu|hu_hu_hu_mus_False|8_88 (ssRNA)
RNA: GGGAGUUCUACAGUCCGACGAUCUGCUCCUACUCGUCCAGAGAGUUUACACCUUCAGUCCUCGUCAUCAGGAGGGAUUCCCAGUUCUUCAUCUGUCCACUGUGAAGGAUCUGGAUAUGAAAAGUGACCCAGCACCUCAUCCGACAACAGAGGAUUGAGCAUCA
B18: chr18:67804014:67804015:+_ENSMUSG00000024537_ENSMUST00000025418|mus_mus|motif|central (ssRNA)
RNA: GGGAGUUCUACAGUCCGACGAUCGCAAUCAGUAUAGAAAUAACCAAUCUUACACAUGUUCAGUGUAGAAAUAAUCAGAUCGGUUGCAAGCUGGCCAACAUUUCCAACGGAUACUGCUGGCAUCAGGAGUGUAAAGUUCGUUAGCAACAGAGGAUUGAGCAUCA
B19: chr4:140556289:140556290:+_ENSMUSG00000036622_ENSMUST00000037055|mus_mus|mus_mus_mus_hu_False|48_48 (ssRNA)
RNA: GGGAGUUCUACAGUCCGACGAUCGAUGGAGCUCACCAGGCCCCCUUUUGCCGUGCAGAACCCUGUGCGGGUCACCACUGCCAGGACACGGGGUCCCACAUAGGCCCGGGCCUGCAAGAUGAGGGUCCCGCAGAAGAGUGUGUGCAACAGAGGAUUGAGCAUCA
B20: 134094901_134095021_423_5pUTR_ENSG00000151502_ENST00000281187|human|control|control (ssRNA)
RNA: GGGAGUUCUACAGUCCGACGAUCCUCAUCGCACCGCCGGGCCGGGCGGGUCUCGGUAAGGACCGCUCCCUCGCACCGGGGCGCGGGCUGCCCUAGGUAAAGAAGGCCAGAGGGCCCGAUGCGCGAGCGCGCUCGGCCGCCGCGCAACAGAGGAUUGAGCAUCA
B21: chr14:63765801:63765802:-_ENSMUSG00000021273_ENSMUST00000054963|mus_mus|motif|central (ssRNA)
RNA: GGGAGUUCUACAGUCCGACGAUCCUGCUUGGUUUUGCUUGAUGAUGGGUCUGAGUUGGGGAUCCGGUGAUAAAUCUCUUCGGUGUACUGGUAUAUGAUAGCUUUGACGGCAGGCAUGUUGGUGGCAUCCAUCAUGAGGGUGACCAACAGAGGAUUGAGCAUCA
B22: 46153067_46153187_242_5pUTR_ENSG00000159596_ENST00000372025|human|control|control (ssRNA)
RNA: GGGAGUUCUACAGUCCGACGAUCGAUAAAACUGAAGACAUGUAGUAGGAGAUCUCAGGGGCCCACGCCGGCCAGUCCCUCCAAUCCUCCGGAUUCUAGGUAGUCUAGCUUCCUGGUUGCCAGCCAUUACACGGUUUAGCUUUCCAACAGAGGAUUGAGCAUCA

molecular target: T1, UNK ZnF1-3; test: nsRBNS (natural sequence RNA bind-n-seq); RBNS binding buffer (assumed for nsRBNS): 25 mM Tris pH 7.5, 150 mM KCl, 3 mM MgCl2, 0.01% Triton X-100, 500 ug/ml BSA, 20 U/ml SUPERase-In, 4 C; UNK is unkempt and MSI1 is Musashi-1; names of the RNAs are library labels; protein concentration not given here; high values mean tight binding

Going from B1 to B2, the binding signal rises from 0.464 enrichment R to 0.76 enrichment R.

First: B3
Second: B4
The binding signal of the first is higher: 5.33 enrichment R for the first, 5.25 enrichment R for the second.

First: B5
Second: B6
The binding signal of the first is lower: 0.663 enrichment R for the first, 3.51 enrichment R for the second.

Going from B7 to B8, the binding signal falls from 3.46 enrichment R to 0.772 enrichment R.

First: B9
Second: B10
The binding signal of the first is lower: 1.63 enrichment R for the first, 4.56 enrichment R for the second.

Compared with B11, B12 is higher in binding signal: 1.78 enrichment R for the first, 5.89 enrichment R for the second.

First: B13
Second: B14
The binding signal of the first is higher: 1.37 enrichment R for the first, 1.02 enrichment R for the second.

Going from B15 to B16, the binding signal falls from 1.13 enrichment R to 0.753 enrichment R.

Going from B17 to B18, the binding signal falls from 1.36 enrichment R to 0.794 enrichment R.

Compared with B19, B20 is lower in binding signal: 0.98 enrichment R for the first, 0.289 enrichment R for the second.

Compared with B21, B22 is lower in binding signal: 1.69 enrichment R for the first, 0.934 enrichment R for the second.
